Laboratory results reported in PubChem BioAssay AID1259416 (Broad Institute, 2018).
“And” between values parts separate entries of the source, which are not always exact repeats. Equal entries are not always repeated. Out of some 69,000 compounds screened, about 2,600 (3.8%) were called active. The sample holds actives, similar compounds and a random draw of the others, so the mix is not that of the screen. No stated cut-off is given here; in the data, active means activity change below about -70% (passing the limit was not always enough); inconclusive means no clear call, values can overlap the other calls.

Test: T. gondii growth inhibition with IFN-gamma, primary screen, cell-based (AID 1259416);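 further: host cells are HeLa cells infected with Toxoplasma gondii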
Conditions: Toxoplasma gondii growth in IFN-gamma-treated host cells; hits give low values; concentration not given here

Compound	activity change, negative = inhibition
COc1ccc(-c2noc(CSc3nc(C)cc(=O)[nH]3)n2)cc1OC	32.8% (inactive)
Cc1noc(C)c1S(=O)(=O)N(C)C[C@@H]1OCCCC[C@H](C)Oc2ccc(NC(=O)CCC(F)(F)F)cc2C(=O)N([C@H](C)CO)C[C@H]1C	94.9% (inactive)
COc1cccc(-c2nc(C)c(-c3ccc(SCc4ccccc4)nn3)s2)c1	-15.2% (inactive)
O=C1NCC(CN2CCOc3c(O)cc(-c4csc5ccccc45)cc3C2)O1 (stereo unspecified)	-76.2% (active)
COc1ncc(-c2cccc(C(C)N3CCCC3)c2)c(OC)n1 (stereo unspecified)	-10.7% (inactive)
O=C(C1CCN(S(=O)(=O)c2ccc3[nH]c(=O)ccc3c2)CC1)N1CCN(c2ccccc2F)CC1	27.2% (inactive)
CC(C)NC(=O)N(C)C[C@H]1Oc2c(NS(=O)(=O)c3cccs3)cccc2C(=O)N([C@H](C)CO)C[C@H]1C	-14.3% (inactive)
Cc1ccc(C)c(-c2coc(-c3ccc(NC(=O)Cc4cccs4)cc3)n2)c1	7.55% (inactive)
O=C(O)CCC(=O)N1CC2CCC(C1)N2C(=O)c1ccco1	61.2% (inactive)
Cc1ccc(C(=O)N2CCC3(CC2)CCN(c2cnn(C)c2)C3=O)cc1	19.8% (inactive)
Cn1nc(C2CCN(c3cnccn3)CC2)n(-c2ccccc2)c1=O	2.02% (inactive)
COCC(=O)N1CCC(N(C)Cc2ccccc2)CC1C(=O)O (stereo unspecified)	3.74% (inactive)
CC(NC(=O)CCc1c[nH]c2ccccc12)c1cn2ncsc2n1 (stereo unspecified)	23.4% (inactive)
COC1C2CCC1N(C(=O)COc1ccccc1C)CCO2 (stereo unspecified)	-5.26% (inactive)
CC(C(=O)NCc1ccccc1F)N(c1ccccc1)S(C)(=O)=O (stereo unspecified)	12.1% (inactive)
CCC(C)N(Cc1ccncc1)C(=O)Cc1nc(C)sc1C (stereo unspecified)	46% (inactive)
O=C(O)c1ccc(NC(=S)NCc2cccs2)cc1	33.4% (inactive)
Cc1ccc(S(=O)(=O)Nc2ccc3c(c2)C(=O)N([C@@H](C)CO)C[C@@H](C)[C@H](CN(C)Cc2ccc(C(F)(F)F)cc2)O3)cc1	-72.9% (active)
COc1ccc2c(c1)NC1(CCN(S(=O)(=O)c3c(C)nn(C)c3C)CC1)c1cccn1-2	1.37% (inactive)
O=C(Cn1c(NCCCO)nc2ccccc21)c1ccccc1	-22.3% (inactive)
Cc1cc(CNC(=O)c2cccc(C3CCNC3)c2)ccc1F (stereo unspecified)	-1.39% (inactive)

Compound	activity change, negative = inhibition
Cc1cccn2cc(C(=O)NC[C@@H]3CCNC[C@H]3O)nc12	-3.48% (inactive)
CN(Cc1ccoc1)c1nc(-c2cccnc2)nc2c1cnn2C	-58.5% (inactive)
Cn1cc(CN2CCc3ncnc(-c4ccccc4)c3CC2)cn1	-8.43% (inactive)
CC1=C(C(=O)NCCCN2CC(C)CC(C)C2)C2(CCN(Cc3ccccc3)CC2)OC1=O (stereo unspecified)	-65.1% (inactive)
CCC(NC(=O)CCNC(=O)c1ccccc1F)c1cccs1 (stereo unspecified)	98.8% (inactive)
CO[C@@H]1CCN(C(=O)c2ccnn2C)[C@H]2CN(CC3CC3)C[C@@H]12	33.7% (inactive)
C#C[C@]1(O)CC[C@H]2[C@@H]3CCC4=CC(=O)CC[C@@H]4C3CC[C@@]21CC (stereo partly specified)	-83.8% (active)
O=C(CN1CCCC1=O)N1CCCC2(C=Cc3ccccc3O2)CC1 (stereo unspecified)	-13.8% (inactive)
Cc1c(C(=O)N2CCCCC2)oc2ccc3c(c12)C(=O)CC1(CCCCCC1)O3	-112% (active)
O=S(=O)(c1ccc(Cl)c(Cl)c1)N1CCC2(CC1)Nc1ccccc1-n1cccc12	43% (inactive)
CNc1cc(-c2cc(C(C)C)nc(C(F)(F)F)n2)c2cc[nH]c2n1	-83.6% (active)
CCCn1cc(C(=O)N(Cc2ccccn2)CC2CCCO2)c(C)n1 (stereo unspecified)	-1.25% (inactive)
N#C[C@H]1N[C@H](CO)[C@H]1c1ccc(-c2cccc(F)c2)cc1	17.8% (inactive)
CCC[C@H](NC(=O)/C(C#N)=C/c1cccc(Br)n1)c1ccccc1	-72.2% (active)
CC(C)CN1CC[C@H]2[C@H](CC1)S(=O)(=O)CCN2C(=O)c1ccccc1	3.93% (inactive)
CC1CCCN(C(=O)CCNc2c(-c3ccc(F)cc3)nc3cnccn23)C1 (stereo unspecified)	229% (inactive)
Cc1cccc(CNC(=O)c2nc(Nc3cccc(C)c3)c3ccccc3n2)c1	-89.5% (active)
Fc1ccc2c(c1)C(c1cccnc1)=NNC(c1cccs1)=N2	-8.32% (inactive)
C[C@@H]1CN([C@H](C)CO)C(=O)c2c(c3ccccc3n2C)-c2ccccc2CO[C@H]1CN(C)C(=O)[C@@H](Cc1ccccc1)N(C)C	-51.4% (inactive)
CNC1(c2nnnn2CCOC(=O)Nc2ccc(Cl)cc2)CCCC1	93.6% (inactive)
COc1ccc(S(=O)(=O)N2CCOCC2)cc1NC(=O)COc1ccccc1	-52.6% (inactive)

Compound	activity change, negative = inhibition
C[C@@H]1COCCN1c1cc(C2(S(C)(=O)=O)CC2)nc(-c2cccc3[nH]ccc23)n1	-82.8% (active)
CN(C[C@@H]1[C@H](c2ccccc2)[C@@H](CO)N1Cc1ccccn1)S(C)(=O)=O	2.44% (inactive)
Cc1ccc(CC(=O)c2cccnc2)cc1	14% (inactive)
c1ccc(C2CCCN2Cc2ccc3occc3c2)nc1 (stereo unspecified)	2.99% (inactive)
COc1cccc(NC(=O)Nc2ccc3c(c2)C(=O)N(C)C[C@@H](OC)[C@H](C)CN(CC2CC2)[C@H](C)CO3)c1	63.1% (inactive)
COc1ncccc1CN1CCc2[nH]cnc2C1Cc1ccccc1 (stereo unspecified)	-52.3% (inactive)
COc1ccc(-c2nc(C)c(CCNC(=O)C(=O)Nc3cccc(OC)c3)s2)cc1	487% (inactive)
Clc1cccc(CN2CC3CCCC(C2)C3N2CCOCC2)c1Cl (stereo unspecified)	9.4% (inactive)
C[C@H](CO)N1C[C@H](C)[C@@H](CN(C)Cc2ccncc2)OCCCC[C@H](C)Oc2ccc(NS(=O)(=O)c3ccc(Cl)cc3)cc2C1=O	-94.1% (active)
CCC(C(=O)OC)N1CCOc2c(O)cc(-c3ccc(C)s3)cc2C1 (stereo unspecified)	-5% (inactive)
C#C[C@]1(O)CC[C@H]2[C@@H]3CCC4=CC(=O)CC[C@@H]4[C@H]3CC[C@@]21CC	-81.4% (active) and -75.5% (active)
O=C(CSc1nc2ccc(N3C(=O)c4ccccc4C3=O)cc2s1)N1CCOCC1	1.26% (inactive)
CN(C)C(=O)[C@@H]1CCS(=O)(=O)[C@H]2CN(C(=O)NCc3ccccc3)C[C@@H]12	7.18% (inactive)
COC(=O)c1cc2n(n1)CCCN(C(=O)COc1ncnc3ccccc13)C2	2.6% (inactive)
Cc1cnc(CN(C)C(=O)C(C)(C)NC(=O)c2cccs2)[nH]1	-13.9% (inactive)
COCC(=O)Nc1ccc(-c2nc(-c3cc(C)ccc3C)co2)cc1	11.3% (inactive)
O=C(c1cccs1)N1CCn2c(Cn3cccn3)cnc2C1	3.34% (inactive)
CC(C)C(=O)Nc1cccnc1-c1ccc(C(C)N2CCOCC2)cc1 (stereo unspecified)	0.361% (inactive)
CCCCc1c(O)cc(-c2ccccc2)n(Cc2ccccc2)c1=O	-76.1% (active)
COC(=O)c1ccc(-c2noc(-c3c(O)c4ccccc4[nH]c3=O)n2)cc1	21.8% (inactive)
O=C(C1CCOCC1)N1CC(=O)N2[C@H](CO)[C@H](c3ccc(C#CC4CCCCC4)cc3)[C@H]2C1	19.2% (inactive)

Compound	activity change, negative = inhibition
CC1CCN(c2ncnc3c2cnn3CC(=O)Nc2cc(F)cc(F)c2)CC1	-68.2% (inactive)
Cc1cccc(Nc2nc(C(=O)Nc3cccc(Cl)c3C)nc3ccccc23)c1	-75.4% (active)
C[C@H]1CN([C@@H](C)CO)S(=O)(=O)c2ccc(C#Cc3cccc(F)c3)cc2O[C@@H]1CN(C)S(=O)(=O)c1cn(C)cn1	-91.2% (active)
O=C(c1ccoc1)N1CCCn2c(nc(CN3CCCC3)cc2=O)C1	-0.164% (inactive)
CN1C(=O)c2cc(NC(=O)c3ccc4c(c3)OCO4)ccc2OC[C@@H]2O[C@H](CC(=O)O)CC[C@H]21	8.45% (inactive)
CN(C(=O)Nc1ccc(Cl)cc1)n1cnc2ccccc2c1=O	-50.7% (inactive)
O=C(COC(=O)c1ccc(Cl)nc1)NCc1ccc2c(c1)OCO2	8.52% (inactive)
CC(=O)Nc1ccc(Nc2nc(-c3nnc(-c4cccc(C)c4)o3)nc3ccccc23)cc1	494% (inactive)
CC(C)CN1CCC2(C=C(C(=O)N(C)C)c3ccccc32)CC1	-81.7% (active)
C=CCC1(O)C(C)C(c2ccccc2)N(C)C(c2ccccc2)C1C (stereo unspecified)	-91.3% (active)
Cc1ccc(Cl)cc1NC(=O)CN1C(=O)CCc2cc(S(=O)(=O)N3CCCCC3)ccc21	0.0244% (inactive)
Cc1ccc2c(c1C)-n1cccc1C1(CCN(S(=O)(=O)c3ccc(C4CCCCC4)cc3)CC1)N2	30.2% (inactive)
COc1ccc(-c2nc3c(s2)CN(S(=O)(=O)c2cccc(Cl)c2C)CC3)cc1	-94.8% (active)
Cc1ccc2oc(=O)n(CCC(=O)N3[C@@H]4CC[C@H]3CNC(=O)C4)c2c1	-11.3% (inactive)
CC(=O)Nc1ccc(-c2cn3nc(C)c(C)nc3n2)cc1	-0.582% (inactive)
N#Cc1cccc(-c2ccc3c(c2)[C@H]2[C@H](CCN2S(=O)(=O)c2ccc(F)cc2)[C@@H](CO)N3)c1	-42.4% (inactive)
COc1cc2c(cc1CNC(=O)c1cc3n(n1)CCCN(C)C3)CCC2	5.16% (inactive)
COCC1c2nnn(CC3CC3)c2CCN1C(=O)N(C)C (stereo unspecified)	-2.44% (inactive)
